Source: PubChem BioAssay
Only a selection was taken, and hits are over-represented in it overall.
Ins promoter up: insulin promoter activators in MIN6 cells, imaging, high-content screening, mouse beta cells; MIN6 insulin promoter-GFP reporter; active compounds read high; z-score at 5 µM; AID 1625, 2009; actives 0.3% (n = 190,000);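 active = z-score above 3 at 5 µM with at least 500 cells counted in the well; inconclusive = wells under 500 cells, flagged as cytotoxic or low count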
ROMK primary: ROMK potassium channel modulators, primary screen, cell-based, thallium flux, MLSMR library; Tet-inducible ROMK, thallium flux fluorescence; actives lie on both sides; B-score at 10 µM; actives 2% (n = 130,000); AID 1918, 2009;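 active = signal ratio slope over the read window, or its plate-corrected B-score, at least 3 SD from the plate mean, either direction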;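 note: B-score of the F/F0 ratio slope over 7 to 12 s after thallium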
Target sequence (P48048 whole entry, looked up): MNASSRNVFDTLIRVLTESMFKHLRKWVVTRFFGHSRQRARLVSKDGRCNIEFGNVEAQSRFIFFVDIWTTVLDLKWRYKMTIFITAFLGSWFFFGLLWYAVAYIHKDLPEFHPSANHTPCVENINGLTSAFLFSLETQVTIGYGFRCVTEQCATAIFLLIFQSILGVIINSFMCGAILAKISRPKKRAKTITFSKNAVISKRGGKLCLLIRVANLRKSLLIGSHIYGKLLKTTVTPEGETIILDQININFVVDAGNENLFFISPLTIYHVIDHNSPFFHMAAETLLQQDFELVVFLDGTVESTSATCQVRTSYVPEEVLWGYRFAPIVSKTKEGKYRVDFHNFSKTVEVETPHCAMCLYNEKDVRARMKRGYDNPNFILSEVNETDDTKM
INS promoter inh: inhibitors of insulin promoter-driven GFP, primary screen, imaging, TRM-6 cells (human fetal islet line), eGFP reporter, cell count; reporter expression induced with tamoxifen; inhibition, % at 2 µM; actives 0.9% (n = 130,000);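 active = inhibition above the mean plus 3 SD, with well images judged a real hit on visual review, cut at about 60% in these data, passing the limit was not always enough; inconclusive = inhibition over the cutoff but images rejected on review; inactive = inhibition not above the cutoff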
HSV augment: enhancers of HSV replication in host cells, fold increase, host cell viability | HSV replication augmentation in cells | maximum fold increase | actives 0.005% (n = 220,000) | AID 1956, 2009; in the data active = maximum fold increase above about 1.5; inconclusive = no clear call, values can overlap the other calls; tested in PC3 cells
TbHK1 inh: Trypanosoma brucei hexokinase 1 inhibitors, primary screen, biochemical, G6PDH-coupled NADH absorbance, MLSCN library | AID 1430, 2008 | actives 0.11% (n = 220,000) | recombinant TbHK1, G6PDH-coupled NADH A340 | inhibition, % at 10 µM;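 active = inhibition of 50% or more in the single-dose primary screen; inactive = inhibition below 50%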
ROMK hit retest: ROMK channel modulator hit retest, confirmation, cell-based, thallium flux, duplicate, resupplied hits. actives 54% (n = 3,000). normalized thallium flux (F/F0 slope) at 10 µM. fluorescence ratio; active compounds read low. shares compounds with ROMK primary. AID 1917, 2009;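 active = Flux at 10 µM at least 3 SD below or above vehicle control mean in one or both replicates; inconclusive = no clear call, values can overlap the other calls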
Active calls of the source: *.

Screening CCOc1ccc2nc(/N=C/c3c(C)[nH]n(-c4ccc(C)cc4)c3=O)sc2c1 returned Ins promoter up 0.36, ROMK primary 0.26, INS promoter inh 20, HSV augment inactive and TbHK1 inh -9.
O=C(Cn1ncc(Cl)c(Cl)c1=O)N1CCc2ccccc21 was read as Ins promoter up 1.7, ROMK primary -3.3*, INS promoter inh -431, HSV augment inactive, TbHK1 inh 1 and ROMK hit retest inconclusive.
CCN(CC)S(=O)(=O)c1cccc2cccnc12 was read as Ins promoter up -0.11, ROMK primary -0.02, INS promoter inh -49, HSV augment inactive and TbHK1 inh 3.
`CCc1nc(Nc2ccncc2)c2oc3ccccc3c2n1` gave Ins promoter up -1.9, INS promoter inh 3, HSV augment inactive and TbHK1 inh -69.
`O=C1CCCC(O)=C1C(C#Cc1ccccc1)C1=C(O)CCCC1=O` gave Ins promoter up -0.04, ROMK primary -3.8*, INS promoter inh -29, HSV augment inactive, TbHK1 inh 5 and ROMK hit retest 0.063*.
`O=C(COC(=O)C1(c2ccc(F)cc2)CCCC1)NC1CC1` gave Ins promoter up 0.63, ROMK primary -0.62, INS promoter inh 14, HSV augment inactive and TbHK1 inh 3.
For O=C(NCc1ccco1)C1CC(c2ccc(Cl)cc2)=NO1 (stereo not given) the results were Ins promoter up -0.03, ROMK primary 4.6*, HSV augment inactive, TbHK1 inh 8 and ROMK hit retest 0.093.
`c1nnc(NC2=NCCC2)s1` gave Ins promoter up 1.1, ROMK primary 1.6*, INS promoter inh 50, HSV augment inactive, TbHK1 inh 2 and ROMK hit retest 0.078.
`Cc1ccc(-n2c(-c3ccc(Br)cc3)c[n+]3c2CCc2ccc4cccnc4c2-3)cc1` gave Ins promoter up inconclusive, INS promoter inh -16, HSV augment inactive, TbHK1 inh 13 and ROMK hit retest 0.034*.
Screening Cc1cc(C)nc(NC(=O)CSc2nccc(C)n2)n1 returned Ins promoter up 0.05, ROMK primary 2.8*, HSV augment inactive, TbHK1 inh 0 and ROMK hit retest 0.079.
`CC(C)CNC(=O)c1cccc(NC(=O)CCc2ccccc2)c1` gave Ins promoter up -0.14, ROMK primary -0.96, HSV augment inactive and TbHK1 inh -10.
`CC(C)(C)c1ccc(S(=O)(=O)N(CCCN2CCOCC2)Cc2cccs2)cc1` gave Ins promoter up -0.58, ROMK primary -3.5*, INS promoter inh -39, HSV augment inactive, TbHK1 inh -7 and ROMK hit retest 0.052*.
Screening C[n+]1cccc(/C=N/NC(=O)CC23CC4CC(CC(C4)C2)C3)c1 returned Ins promoter up 0.34, HSV augment inactive and TbHK1 inh -6.
For CC(NO)/C(=N\O)c1cccs1 (stereo not given) the results were Ins promoter up -0.25, ROMK primary 1.2, HSV augment inactive and TbHK1 inh -6.
`CC1=NN(c2ccccc2)C(=O)/C1=C\C=C1/N(C)c2ccccc2C1(C)C` gave Ins promoter up 0.66, HSV augment inactive, TbHK1 inh -11 and ROMK hit retest 0.08.
Screening Cc1ccc(NC(=O)c2cc(S(=O)(=O)N3CCOCC3)c(Br)s2)cc1 returned Ins promoter up -0.24, INS promoter inh -31, HSV augment inactive, TbHK1 inh -3 and ROMK hit retest 0.081.
Screening COc1ccc(CNC(=O)C(c2ccco2)N(C(=O)CNS(=O)(=O)c2ccccc2)c2ccccc2C)cc1 (stereo not given) returned Ins promoter up -0.47, ROMK primary -5*, INS promoter inh -25, HSV augment inactive, TbHK1 inh 6 and ROMK hit retest 0.045*.
For COc1ccc(OC)c(NC(=O)c2sc3nc(Cc4ccccc4)cc(C(F)(F)F)c3c2N)c1 the results were Ins promoter up 1.2, ROMK primary -4.2*, INS promoter inh 10, HSV augment inactive, TbHK1 inh -20 and ROMK hit retest 0.033*.
Screening CC1C/C(=C/c2cccs2)C(=O)/C(=C/c2cccs2)C1 (stereo not given) returned Ins promoter up 0.01, ROMK primary 2.9*, INS promoter inh -17, HSV augment inactive, TbHK1 inh -8 and ROMK hit retest 0.071.
Screening O=C(O)c1ccc(N/N=C/c2ccc(-c3cc(Cl)ccc3Cl)o2)cc1 returned Ins promoter up 0.31, ROMK primary 0.92, HSV augment inactive and TbHK1 inh 20.
Screening CC(C)OC(=O)Cn1cc(C#N)c2ccccc21 returned Ins promoter up 0.29, ROMK primary -8.8*, HSV augment inactive, TbHK1 inh -2 and ROMK hit retest 0.079.
For COC(=O)C1=C(C)N(C)C(C)=C(C(=O)OC)C1c1ccccc1C the results were Ins promoter up 0.32, ROMK primary -4.4*, HSV augment inactive, TbHK1 inh -6 and ROMK hit retest 0.064*.
For CCOC(=O)/C(=C/c1c[nH]c2ccccc12)NC(C)=O the results were INS promoter inh 17, HSV augment inactive and TbHK1 inh -44.
`O=C(NCCc1nc2ccccc2[nH]1)/C(=C/c1ccc2c(c1)OCO2)NC(=O)c1ccc(Cl)cc1Cl` gave Ins promoter up -0.18, ROMK primary -3.4, INS promoter inh -26, HSV augment inactive and TbHK1 inh -8.
Screening CCC(C)NCC(=O)Nc1ccc(-c2nc3cc(NC(=O)CNC(C)CC)ccc3o2)cc1 (stereo not given) returned Ins promoter up -4.8, ROMK primary -2.3*, HSV augment inactive, TbHK1 inh -37 and ROMK hit retest 0.061*.
CCN(CC)c1ccc2cc(S(=O)(=O)c3ccc(C)cc3)c(=O)oc2c1 was read as Ins promoter up 1.5, INS promoter inh 29, HSV augment inactive and TbHK1 inh 30.
Screening CC1(C)N=C(N)N=C(N)N1c1ccc(OCCCOc2ccccc2)c(Cl)c1 returned Ins promoter up -1.2, ROMK primary -3.1*, HSV augment inactive, TbHK1 inh 20 and ROMK hit retest 0.06*.
OC1(c2ccccc2)CCN(Cc2ccccc2)C2CCCCC21 (stereo not given) was read as Ins promoter up -0.9, ROMK primary -4.5*, INS promoter inh -34, HSV augment inactive, TbHK1 inh 21 and ROMK hit retest 0.067*.
`Cc1ccc(N=Nc2[nH]c3ccccc3c2O)cc1` gave ROMK primary -4.8*, INS promoter inh -46, TbHK1 inh -4 and ROMK hit retest 0.056*.
O=C1CCc2ccc(NC(=O)C3CC3)cc2N1 was read as ROMK primary -0.15, INS promoter inh -27, HSV augment inactive and TbHK1 inh -2.
`CCCNC(=S)Nc1c(C)n(C)n(-c2ccccc2)c1=O` gave Ins promoter up -0.02, ROMK primary 0.88, HSV augment inactive and TbHK1 inh -2.
Screening CNS(=O)(=O)c1cc2c3c(cccc3c1)C(=O)NC2=O returned Ins promoter up -0.18, ROMK primary 1.1, INS promoter inh -25, HSV augment inactive and TbHK1 inh -15.
For COC(=O)C1=C2SC(C)C(=O)N2C(N)=C(C#N)C1c1cc(OC)c(OC)c(OC)c1 (stereo not given) the results were Ins promoter up 1.4, HSV augment inactive and TbHK1 inh -16.
